Tests used:
Conditions in all cases: concentration: 1 μM, replicates: in singlicate; n = 1
CAMK1 = system: CAMK1
CAMK2A = system: CAMK2A
CAMK2B = system: CAMK2B
CAMK2D = system: CAMK2D
CAMK2G = system: CAMK2G
CAMK4 = system: CAMK4
CAMKK1 = system: CAMKK1
CAMKK2 = system: CAMKK2
CASK = system: CASK
CDC2L1 = system: T1, CDC2L1
T1 construct: gene CDK11B

CDC2L2 = system: CDC2L2
CDC2L5 = system: T2, CDC2L5
T2 construct: gene CDK13

CDK11 = system: T3, CDK11
T3 construct: gene CDK19

CDK2 = system: CDK2
CDK3 = system: CDK3
CDK4-cyclinD1 = system: CDK4-cyclinD1
CDK4-cyclinD3 = system: CDK4-cyclinD3
CDK4 = system: CDK4
CDK5 = system: CDK5
CDK7 = system: CDK7
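Note: KINOMEscan kinase panel screen.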

| SMILES | %Inh (CAMK1) [%] | %Inh (CAMK2A) [%] | %Inh (CAMK2B) [%] | %Inh (CAMK2D) [%] | %Inh (CAMK2G) [%] | %Inh (CAMK4) [%] | %Inh (CAMKK1) [%] | %Inh (CAMKK2) [%] | %Inh (CASK) [%] | %Inh (CDC2L1) [%] | %Inh (CDC2L2) [%] | %Inh (CDC2L5) [%] | %Inh (CDK11) [%] | %Inh (CDK2) [%] | %Inh (CDK3) [%] | %Inh (CDK4-cyclinD1) [%] | %Inh (CDK4-cyclinD3) [%] | %Inh (CDK4) [%] | %Inh (CDK5) [%] | %Inh (CDK7) [%] |
| --- | --- | --- | --- | --- | --- | --- | --- | --- | --- | --- | --- | --- | --- | --- | --- | --- | --- | --- | --- | --- |
| Cc1ccc(C)c(NC(=O)Nc2ccc(C)c(-c3ccc(C(=O)Nc4ccncc4)cc3)c2)c1 [GSK1398473] | 8 | 0 | 0 | 0 | 25 | 0 | 12 | 27 | 0 | 0 | 5 | 0 | 74 | 0 | 0 | 0 | 2 | 0 | 2 | 0 |
| Cc1ccc(O)cc1Nc1ccnc2cc(-c3ccc(CN4CCCCC4)o3)ccc12 [GW557777] | 4 | 0 | 13 | 10 | 8 | 0 | 10 | 9 | 2 | 20 | 4 | 0 | 7 | 0 | 8 | 0 | 7 | 0 | 0 | 0 |
| Cl.Cl.NC(CNC(=O)c1cc(Br)c(-c2ccnc3[nH]ccc23)s1)c1ccccc1 (stereo not shown) [GSK1322949] | 42 | 45 | 39 | 38 | 48 | 0 | 8 | 29 | 38 | 0 | 9 | 0 | 42 | 0 | 25 | 17 | 0 | 23 | 0 | 47 |
| COc1ccc(NC(=O)c2ccoc2)cc1-c1ccc(C(=O)NCC2CC2)cc1 [GW810437] | 0 | 0 | 0 | 0 | 0 | 19 | 15 | 30 | 13 | 14 | 6 | 16 | 11 | 0 | 2 | 0 | 0 | 15 | 0 | 26 |
| Nc1ncc(-c2ccc3nccc(-c4ccncc4)c3c2)cc1S(=O)(=O)N1CCCCC1 [GSK1693850] | 18 | 4 | 0 | 0 | 14 | 0 | 24 | 33 | 24 | 0 | 21 | 0 | 73 | 0 | 7 | 9 | 13 | 0 | 0 | 80 |
| O=C(Nc1n[nH]c2cc(-c3cccs3)ccc12)C1CC1 [SB-731284] | 11 | 0 | 0 | 0 | 0 | 0 | 17 | 0 | 49 | 0 | 0 | 85 | 0 | 65 | 16 | 0 | 18 | 8 | 0 | 48 |
| COC(=O)Nc1nc2cc(Oc3ccc(NC(=O)Nc4cccc(SC)c4)cc3)ccc2[nH]1.Cl [GW697999] | 11 | 18 | 28 | 0 | 12 | 0 | 0 | 0 | 16 | 0 | 1 | 0 | 8 | 0 | 8 | 34 | 0 | 49 | 0 | 54 |
| CNc1nccc(-c2ccc3c(N)n[nH]c3c2)n1 [GSK2206003] | 24 | 14 | 31 | 33 | 33 | 0 | 10 | 13 | 21 | 10 | 17 | 0 | 0 | 23 | 19 | 7 | 0 | 31 | 0 | 23 |
| CC(=O)Nc1cn2nc(Oc3cccc(NC(=O)c4cccc(C(F)(F)F)c4)c3)ccc2n1 | 19 | 0 | 15 | 1 | 0 | 0 | 0 | 0 | 17 | 7 | 14 | 0 | 29 | 2 | 24 | 0 | 0 | 0 | 0 | 0 |
| COc1cccc(-c2nc(-c3ccccc3)[nH]c2-c2ccncc2)c1 [SB-610250] | 1 | 0 | 0 | 0 | 2 | 0 | 0 | 0 | 15 | 0 | 0 | 0 | 22 | 2 | 24 | 0 | 7 | 0 | 0 | 0 |
| Cc1ccc(-c2ccc3occ(-c4ccc(S(C)=O)cc4)c3c2)nn1 (stereo not shown) | 0 | 0 | 0 | 7 | 0 | 18 | 11 | 20 | 0 | 0 | 0 | 24 | 29 | 36 | 4 | 0 | 0 | 0 | 0 | 0 |
| Cc1cc(-c2c(-c3ccc(F)cc3)ncn2CCCN2CCOCC2)nc(N)n1 [SB-222517] | 17 | 0 | 30 | 0 | 8 | 13 | 25 | 0 | 33 | 0 | 8 | 0 | 22 | 0 | 18 | 0 | 0 | 24 | 14 | 11 |
| Cc1ccccc1CC(=O)N1CCc2cc(-c3cn(C)c4ncnc(N)c34)ccc21 [GSK2603346] | 16 | 0 | 0 | 0 | 5 | 5 | 0 | 0 | 0 | 0 | 3 | 0 | 81 | 6 | 2 | 0 | 0 | 29 | 0 | 0 |
| Cc1cccc(Nc2nc(N[C@H]3CCCC[C@H]3N)ncc2C(N)=O)c1.Cl [GSK986310] | 54 | 0 | 0 | 16 | 33 | 72 | 22 | 26 | 56 | 0 | 11 | 0 | 24 | 0 | 24 | 0 | 1 | 0 | 5 | 48 |
| Cc1ccc(NC(=O)c2cccc(N3CCCCC3)c2)cc1-c1ccc(C(=O)NCC2CC2)cc1 [GSK1917008] | 9 | 0 | 0 | 0 | 21 | 1 | 26 | 11 | 18 | 22 | 8 | 0 | 8 | 2 | 8 | 0 | 1 | 0 | 2 | 0 |
| CC(C)c1nc(-c2cccc(NS(=O)(=O)c3c(F)cccc3F)c2)c(-c2ccnc(Nc3ccc(N4CCOCC4)nc3)n2)s1.Cl [GSK1723980] | 47 | 0 | 0 | 2 | 10 | 0 | 14 | 6 | 92.1 | 0 | 0 | 79 | 0 | 99.1 | 99.7 | 96.2 | 56 | 94.4 | 98.9 | 62 |
| O=C(O)C(F)(F)F.O=c1[nH]ccc2nc(N[C@@H]3CCNC3)nc(Nc3cc(Cl)cc(Cl)c3)c12 [GSK2188764] | 84 | 71 | 37 | 60 | 57 | 95.9 | 75 | 46 | 19 | 1 | 24 | 0 | 2 | 0 | 30 | 38 | 23 | 13 | 44 | 85 |
| Fc1cc(Cl)ccc1Nc1ccnc2cc(-c3ccc(CN4CCOCC4)o3)ccc12 [GW560109] | 0 | 0 | 0 | 0 | 0 | 13 | 0 | 0 | 16 | 0 | 0 | 0 | 0 | 0 | 18 | 0 | 0 | 0 | 0 | 0 |
| N#CC1(c2cccc(C(=O)Nc3cccc(Oc4ccc5nc(NC(=O)C6CC6)sc5n4)c3)c2)CC1 | 0 | 29 | 26 | 20 | 100 | 2 | 9 | 99.6 | 16 | 0 | 0 | 6 | 24 | 0 | 0 | 15 | 1 | 0 | 0 | 12 |
| Nc1ncc(-c2cn[nH]c2)c2scc(-c3ccc4c(c3)CCN4C(=O)Cc3ccccc3)c12 [GSK2593067] | 33 | 0 | 0 | 0 | 18 | 0 | 56 | 8 | 13 | 0 | 0 | 0 | 23 | 0 | 2 | 0 | 0 | 0 | 0 | 0 |

Reference: paper PMC5540273 (PLoS ONE, 2017)
